In all, about 16,000 compounds went through this assay and about 5,100 (32%) were called active. Inconclusive results (about 25%) are left out. Calls follow the shape of the dose curve; as a rule, active = well fitted curve in the direction sought with a large enough effect; inconclusive = small, poorly fitted or top-dose-only effect, or effect the other way; inactive = no such curve, though single readings can be large or run the other way. Some of the results follow.
biological target: Cytochrome P450 3A4 (Homo sapiens) (UniProt P08684); assay: Cytochrome panel assay with activity outcomes; conditions: recombinant CYP, pro-luciferin dealkylation, luminescence, p450-cyp3a4; series mostly up to 57.1 µM
% is scaled to controls: 0 for no effect and ±100 for the full control effect.

Chain of Cytochrome P450 3A4 (Homo sapiens) (P08684 whole entry, looked up): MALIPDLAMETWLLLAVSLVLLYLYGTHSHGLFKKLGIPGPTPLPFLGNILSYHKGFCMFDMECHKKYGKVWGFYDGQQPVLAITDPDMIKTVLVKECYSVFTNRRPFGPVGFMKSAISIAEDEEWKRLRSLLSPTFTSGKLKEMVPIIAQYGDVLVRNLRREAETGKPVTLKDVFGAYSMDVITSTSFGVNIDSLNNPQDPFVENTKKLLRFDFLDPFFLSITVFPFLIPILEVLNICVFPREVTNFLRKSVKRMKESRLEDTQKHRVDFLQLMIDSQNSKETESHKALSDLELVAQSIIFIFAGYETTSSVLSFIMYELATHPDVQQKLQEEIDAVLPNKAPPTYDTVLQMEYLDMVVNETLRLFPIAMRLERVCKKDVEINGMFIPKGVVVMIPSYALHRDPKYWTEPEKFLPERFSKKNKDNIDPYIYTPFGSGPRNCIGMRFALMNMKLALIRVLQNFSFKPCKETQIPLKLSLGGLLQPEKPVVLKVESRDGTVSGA

AC50, active:
COc1cc(-c2nnc(COC(=O)c3c4c(nc5ccccc35)CCCC4)o2)cc(OC)c1OC 4.47 µM
Fc1ccc(C(OCCCc2cnc[nH]2)c2ccc(F)cc2)cc1 0.794 µM
COc1ccc(CNc2ncncc2-c2ccccc2CN(C)C)c(OC)c1 0.398 µM
C[C@@H](CCCCC(=O)Nc1ccc(C(F)(F)F)cc1)NCCc1cnc[nH]1 5.01 µM
COc1ccc(-c2cc(-c3c(O)c(OC)c4occc4c3OC)[nH]n2)cc1OC 7.94 µM
CN(C)C(=O)CN(c1ccc2c(c1)OCO2)S(C)(=O)=O 25.1 µM
CC(=O)N1CCN(c2ccccc2NC(=O)COc2ccc(Br)cc2)CC1 4.47 µM
COCCn1c(=O)c(-c2cccc(C#N)c2)nc2cnc(OCc3ccccc3)nc21 10 µM
COc1ccc(CNc2ccnc(-c3ccccc3C(F)(F)F)n2)c(OC)c1 3.16 µM
CC(C)(C)c1ccc(C(=O)c2c[nH]c(C(=O)NCCCn3ccnc3)c2)cc1 0.282 µM
Cc1cccc(CNc2nc(-c3cccc(NS(C)(=O)=O)c3)nc3ccccc23)c1 5.01 µM
FC(F)(F)c1nc(-c2ccncc2)ncc1-c1nnnn1-c1ccccc1 5.62 µM
O=C(c1n[nH]c(=O)c2ccccc12)N1CCN(C2c3ccccc3-c3ccccc32)CC1 11.2 µM
O=S(=O)(c1ccccc1)N1CCC2(CCCN(C(c3ccccc3)c3ccccc3)C2)CC1 2 µM
FC(F)(F)c1cc(CN2CCCC3(CCNCC3)C2)cc(C(F)(F)F)c1 7.94 µM
Cc1cccc(Oc2coc3cc(OC(=O)c4cccs4)ccc3c2=O)c1 11.2 µM
COCC1C2CC[C@H]3C(OCc4ccc(OC)cc4)OC[C@]4(C)[C@H]3C2=C(CN4C(=O)OC(C)(C)C)[C@H](C)C1COC (some centres undefined) 1.58 µM
Cc1ccc(NS(=O)(=O)c2ccc(OCC(=O)Nc3cccc([N+](=O)[O-])c3)c(C)c2)cc1 2 µM
COc1ccc(-n2ccnc2SCC(=O)Nc2ccc(OC)cc2OC)cc1 3.98 µM
Cc1noc(C)c1-c1nc(N2CCOCC2)c2ccccc2n1 6.31 µM
COC(=O)[C@@]1(Cc2ccccc2)[C@H]2c3cc(C(=O)N4CCCC4)n(Cc4ccc(C(F)(F)F)nc4)c3C[C@H]2CN1C(=O)c1ccccc1 3.16 µM
Cc1ccc(S(=O)(=O)CCc2nnc(NC(=O)COc3cccc(C)c3)s2)cc1 2.82 µM
CN(Cc1ccco1)c1ncncc1-c1cccnc1 2.51 µM
COc1cccc(-c2cncnc2N(C)Cc2ccco2)c1 2.51 µM
Cc1cccc(NC(=O)Cn2c(=O)n3nc(CCn4nc(C)cc4C)nc3c3ccccc32)c1 5.01 µM
COc1ccc(C(=O)N2CCC[C@@]3(CCN(C(=O)Nc4cccc(C#N)c4)C3)C2)cc1 7.94 µM
Cc1ccc(Oc2cc(N3CCOCC3)nc(-c3ccccc3)n2)cc1 14.1 µM
CCCC[C@@H]1C[C@H]1C(NC(=O)Cc1ccccc1)c1ccc(Cl)cc1 (some centres undefined) 2.51 µM
O=C(/C=C/c1cc2c(cc1Br)OCO2)NCc1ccc(Cl)cc1 2.51 µM
Cc1noc(C)c1-c1cncnc1Nc1ccccc1 3.16 µM

AC50, inactive:
COCCn1c(=O)cnc2cnc(Nc3ccccc3)nc21
CN1CCN(CC(=O)N2c3ccccc3C(=O)Nc3cccnc32)CC1
O=C(c1cccs1)N1CCN(C(=O)C(c2ccccc2)c2ccccc2)CC1
C[N+]1(C)CCC(OC(=O)C(c2ccccc2)c2ccccc2)CC1
Cc1cc2c(s1)CCCCC(=O)N2
COC(=O)CCC(=O)Nc1cccc2ccccc12
c1ccc2nc(C3=NCCN3)ccc2c1
CC(=O)N1CCC2(CC1)CN(c1ccccn1)C2
CCC(C)NC(=O)Cn1cnc2sc(C)cc2c1=O (centres undefined)
NC(=NCCC[C@H](N)C(=O)O)NO
CCOC(=O)Oc1c(OC)cc(C(=O)O[C@H]2C[C@H]3CN4CCc5c([nH]c6cc(OC)ccc56)[C@@H]4C[C@H]3[C@@H](C(=O)OC)[C@@H]2OC)cc1OC
O=C(CCC(=O)OCc1ccc(C(=O)Oc2ccccc2)cc1)Nc1cccc2ccccc12
Cc1noc(C)c1C(=O)N1CCC2(CCN(Cc3ccccc3)CC2)CC1
CCN1CCc2c(sc(N)c2C(N)=O)C1
CCOC(=O)C(=CNCC(=O)O)C(=O)OCC
Cc1nc2cnc(N3CCN(C)CC3)nc2n(-c2ccccc2)c1=O
O=[N+]([O-])c1ccc(/C=N/Nc2cc(Cl)nc(-c3ccccc3)n2)cc1
O=c1onc(-c2cccs2)n1Cc1ccccc1
COC(=O)N1CCC2(CC1)CN(C(=O)Nc1cccc(C#N)c1)C2
COc1cccc(C(c2c(C)[nH]n(-c3ccccc3)c2=O)c2c(C)[nH]n(-c3ccccc3)c2=O)c1O
CN(C)CCNC(=O)Cn1nc(-c2ccc(Cl)cc2)ccc1=O
COC(Cc1nnc(SC)n1-c1ccc(Cl)cc1)OC

activity, negative = inhibition, inactive:
CN(C)CCNc1ccccn1 -5.4% [at 11.4 µM]
Cn1c(=O)c2cn(-c3ccccc3)cc2n(C)c1=O -2.19% [at 11.4 µM]
COc1ccc(NS(=O)(=O)c2cc(-c3nnnn3C)ccc2OC)cc1 -15.9% [at 11.4 µM]
CCN(CC)CCN1C(=O)c2cccc3cc(N)cc(c23)C1=O -14.7% [at 11.4 µM]
Cc1ccc(C(=O)NC(=S)NCC2CCCO2)cc1 (centres undefined) -7.78% [at 2.29 µM]
CC(=O)OC[C@@H]1O[C@H](C/C=N\O[C@@H]2O[C@H](COC(C)=O)[C@@H](OC(C)=O)[C@H](OC(C)=O)[C@H]2OC(C)=O)C=C[C@@H]1OC(C)=O -25.4% [at 11.4 µM]
CN1CCN(C(=O)c2ccc(COc3ccc(C(C)(C)C)cc3)o2)CC1 -9.09% [at 2.29 µM]
N=C(N)SCCSC(=N)N -5.54% [at 11.4 µM]
O=C(O)c1cc(N=Cc2ccccc2O)cc(C(=O)O)c1 -17.4% [at 11.4 µM]
COc1cccc(OCc2nnc(SCC(=O)NCc3ccco3)n2C)c1 12.8% [at 2.29 µM]
COc1ccccc1N1CCN(CCCCNC(=O)c2ccc3ccccc3c2)CC1 -28% [at 25.6 µM]
COc1cccc(/C=N/NC(=O)c2cc(-c3cccn3C)n[nH]2)c1 -9.54% [at 2.29 µM]

Reference: PubChem BioAssay AID1851 (National Center for Advancing Translational Sciences (NCATS), 2009)
